Assay results published in doi:10.1101/2025.02.07.636106.

These substances were tested against Histone deacetylase 2 (UniProt Q92769) (assay: cross-link between two proteins; affinity purification or IP with mass spectrometry; cross-linking mass spectrometry).
Chain of Histone deacetylase 2 (Q92769 whole entry): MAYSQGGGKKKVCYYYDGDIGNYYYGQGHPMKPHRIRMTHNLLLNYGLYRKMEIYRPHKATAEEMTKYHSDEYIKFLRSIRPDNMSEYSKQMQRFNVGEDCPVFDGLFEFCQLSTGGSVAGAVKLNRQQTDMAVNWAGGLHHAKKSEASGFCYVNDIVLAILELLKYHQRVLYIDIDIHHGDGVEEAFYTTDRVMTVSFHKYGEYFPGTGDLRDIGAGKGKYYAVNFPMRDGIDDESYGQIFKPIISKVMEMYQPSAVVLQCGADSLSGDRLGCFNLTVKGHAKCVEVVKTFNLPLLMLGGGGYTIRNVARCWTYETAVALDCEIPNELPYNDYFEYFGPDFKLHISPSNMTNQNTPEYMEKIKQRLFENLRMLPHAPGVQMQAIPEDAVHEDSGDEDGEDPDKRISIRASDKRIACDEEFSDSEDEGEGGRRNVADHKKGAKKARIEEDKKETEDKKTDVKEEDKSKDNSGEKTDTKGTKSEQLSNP

Listed as a hit, yes:
Histone-binding protein RBBP7, Q16576
Transcriptional repressor p66-beta, Q8WXI9
Methyl-CpG-binding domain protein 3, O95983
ATP-dependent chromatin remodeler CHD4, Q14839
